Assay outcomes deposited in PubChem by The Scripps Research Institute Molecular Screening Center.
This is a sample that favours compounds with a hit; in the whole collection about 4.5% have one here.
DAX1 inh-1: inhibits human nuclear receptor DAX1; P51843; HEK293 Gal4-DAX1 luciferase reporter, luminescence; inhibition, % at 6.75 µM; 340,000 compounds, 0.99% hits; AID 504766;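 active means inhibition above the mean over all tested compounds plus 3 SD, cut at about 4.2% in these data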;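 further: 0% = DAX1-transfected cells with DMSO and 100% = empty-vector control cells with DMSO; inhibition shows as a rise in luminescence from relieved DAX1 repression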
Target sequence (P51843 207-470 limits assumed): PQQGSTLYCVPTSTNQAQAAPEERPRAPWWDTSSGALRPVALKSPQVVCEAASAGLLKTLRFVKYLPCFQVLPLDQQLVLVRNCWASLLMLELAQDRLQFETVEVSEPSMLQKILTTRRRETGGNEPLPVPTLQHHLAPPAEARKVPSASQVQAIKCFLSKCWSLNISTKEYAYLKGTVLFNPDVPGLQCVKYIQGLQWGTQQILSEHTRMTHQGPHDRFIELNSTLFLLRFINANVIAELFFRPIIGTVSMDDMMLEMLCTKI
ssDAF-12 act: S. stercoralis DAF-12 activation, primary screen. HEK293 ssDAF-12/GRIP1 lit1-tk-luc reporter, luminescence; % of 3 µM dafachronic acid response. activation, % at 6.8 µM. 370,000 compounds, 1% hits;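 active means activation above the mean over all tested compounds plus 3 SD, cut at about 0.9% in these data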;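 further: 0% = DMSO-only wells and 100% = 3 µM delta7-dafachronic acid wells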
DAX1 inh-2: inhibitors of DAX1 repression of SF-1 activated StAR promoter. HEK293T StAR-luciferase reporter, SF-1/DAX-1 repression relief. inhibition, % at 6.8 µM. 370,000 compounds, 1.1% hits;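 active means inhibition above the mean over all tested compounds plus 3 SD, cut at about 3.6% in these data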;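 further: 0% = DAX-1 cells with DMSO and 100% = cells lacking DAX-1 with DMSO; higher inhibition means more luminescence from relief of DAX-1 repression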
hgDAF-12 ag: activates the H. glycines DAF-12 receptor ligand-binding domain | HEK293 GAL4-hgDAF12 UAS-luciferase reporter, agonist luminescence; normalized to butyrate control | activation, % at 6.8 µM | 370,000 compounds, 1.8% hits | AID 687014;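 active means activation above a cutoff set at the mean of all screened compounds plus 3 SD, cut at about 10% in these data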;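 further: 0% = DMSO wells and 100% = sodium butyrate wells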
FXN GAA850 act: activators of GAA850 frataxin (FXN) promoter. AID 540364. activation, % at 6 µM. HEK293 lucGAA850 FXN promoter luciferase reporter, 24 h; percent of 10 µM SAHA response. 360,000 compounds, 0.56% hits;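 active means activation above the average of all compounds screened plus 3 SD, cutoff fixed separately per campaign, cut at about 7.5% in these data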;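 further: 0% = DMSO wells and 100% = 10 µM SAHA wells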
hcDAF-12 act: activates DAF-12 receptor from parasite H. contortus | HEK293 hcDAF-12 lit1-tk-luc reporter, luminescence; 0% DMSO, 100% Δ7-dafachronic acid | activation, % at 6.8 µM | 370,000 compounds, 1.4% hits;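 active means activation above the mean of all tested compounds plus 3 SD, cut at about 5.5% in these data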;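 further: 100% = response to 3 µM Δ7-dafachronic acid high control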
* marks the source's active call; other numbers are inactive results; x = no result shown.

SMILES | DAX1 inh-1 | ssDAF-12 act | DAX1 inh-2 | hgDAF-12 ag | FXN GAA850 act | hcDAF-12 act
CC(=O)Nc1ccc(NC(=O)COC(=O)c2ccccc2SCC(=O)N2CCCC2)cc1 | -2 | -1 | 0 | 1 | 3 | -2
Nc1ccc(O)c2c1C(=O)c1ccccc1C2=O | 4.4* | -1 | 1 | 3 | 3 | 1
COc1ccc(NC(=O)C=C(C)C)cc1Cl | 1 | -1 | 4.2* | 10 | 7 | 3
COc1ccc(C(C#N)=C2C=CC(=NO)C=C2)cc1 | -1 | 1.3* | -1 | -1 | -1 | -2
CC(C)CN1CN2Cc3cc(F)ccc3C2CS1(=O)=O (stereo not drawn) | x | 0 | -1 | 1 | x | 2
COc1ccc(C2CC(c3ccc(Cl)cc3Cl)n3nc(N)nc3N2)cc1 (stereo not drawn) | 5.2* | -1 | 0 | -1 | 1 | -2
Cn1c(-c2ccc(F)c(F)c2)cc2onc(-c3ccccc3)c2c1=O | 4 | 0 | 2 | 12* | 3 | 4
Cc1ccc(NC(=O)c2ccc(C(=O)c3ccccc3)cc2)nc1 | 1 | -1 | 3.9* | 5 | 1 | -1
O=C(NNc1nc2ccccc2s1)Nc1ccc(F)cc1 | 6.0* | 0 | 1 | 10 | 4 | 5
O=C1CC(c2ccco2)CC2=C1C=Nc1ccccc1N2 (stereo not drawn) | -2 | -2 | 0 | 0 | -1 | -2
O=C1N(CC[C@@H](O)c2ccccc2)CCC12CCC(c1ccccc1)CC2 (stereo partly drawn) | x | -1 | x | 0 | x | -3
CCCCN(C(=O)Cc1ccc(S(=O)(=O)N2CCOCC2)s1)c1c(N)n(CC(C)C)c(=O)[nH]c1=O | 2 | -1 | 0 | -2 | 0 | -2
COc1ccc(C2=NN(C(C#N)c3ccc(OC)cc3)C(c3ccccc3)C2)cc1 (stereo not drawn) | 5.4* | -1 | 3 | 13* | 5 | 6.4*
Cc1ccc(S(=O)(=O)N(C)CC(=O)Nc2nc3ccccc3s2)cc1 | -1 | -1 | -1 | 1 | 1 | 3
CC(C)[C@H](NC(=O)N1CC(=O)Nc2ccccc21)C(=O)N[C@H](Cc1ccccc1)C(=O)O | 1 | -1 | 0 | -3 | 2 | -2
COC(=O)[C@@]12CCCCC3=C1N(CCC3)C(=O)[C@H]2CC(=O)NCc1cccc(C(F)(F)F)c1 | x | -1 | -2 | 3 | x | -2
Cc1ccc2c(c1)c1c3n2CCN(CCC#N)C3CCC1 (stereo not drawn) | 4.5* | 0 | 0 | -1 | -1 | 1
COc1ccccc1C(=O)Nc1sc2c(c1C(N)=O)CCCC2 | 1 | 0.9* | 0 | 3 | 3 | 3
Clc1cccc(/C=N/Nc2nc(Cl)nc3ccccc23)c1 | 4 | 0 | 2 | 5 | 7 | 6.6*
COc1ccc(Nc2c3ccccc3nc3ccccc23)cc1 | -4 | -2 | -2 | -6 | -3 | -4
CCN(C(=O)CN1CCOCC1)C1(C)C(=O)c2ccccc2C1=O | 2 | -1 | 0 | 2 | -1 | -1
CCn1c(C(=O)OC)cc2c1ccn2-c1ccc(F)cc1 | 2 | 0 | 1 | 13* | 7 | 2
CN1CCc2c(sc(/N=C/c3c[nH]c4ccccc34)c2C(N)=O)C1 | x | 0 | 0 | 3 | 0 | 5.9*
c1csc(-c2nc(N3CCCCC3)no2)c1 | 5.0* | 0 | 1 | 6 | 5 | 3
O=C(Nc1ccc(N2CCN(c3ccccc3)CC2)c(F)c1)C1CC1 | 1 | 0 | 1 | 1 | 0 | 5.8*
SMILES | DAX1 inh-1 | ssDAF-12 act | DAX1 inh-2 | hgDAF-12 ag | FXN GAA850 act | hcDAF-12 act
O=C(CN1CCc2onc(-c3cccc(-n4cc(CO)nn4)c3)c2C1=O)N1CCOCC1 | x | -1 | 1 | 6 | x | 1
O=C(CN(Cc1ccc(F)cc1)C(=O)CCC(=O)Nc1ccccn1)NCCc1ccccc1 | -1 | -1 | 0 | -2 | -2 | -1
Cc1nc(/C(N)=N/OC(=O)c2ccccc2Cl)c(C(F)(F)F)o1 | 2 | 0 | 0 | 1 | 0 | 1
Nc1nnc(SCc2cn3cc(Cl)ccc3n2)s1 | 1 | 0 | 1 | 12* | 3 | 2
Cc1c(C(=O)NCc2ccco2)oc2ccccc12 | 0 | -1 | 0 | 2 | 3 | 3
Cc1ccc(C(=O)N=c2sccn2C)cc1S(=O)(=O)N1CCOCC1 | 0 | 0 | 3.7* | 6 | 3 | 1
COc1cccc(CC(=O)OCC(=O)Nc2c(C)nn(-c3ccccc3)c2C)c1 | 7.0* | -1 | 0 | 7 | 0 | -1
CN(C)[C@@H]1CCN(c2cccc3c2S(=O)(=O)N(C2CC2)CCCO3)C1 | x | -1 | -1 | 2 | x | 1
COc1cccc(/C(O)=C2\C(=O)C(=O)N(c3ccccn3)C2c2ccccc2OC)c1 (stereo not drawn) | 2 | -1 | 0 | -1 | 0 | 1
O=C1c2ccccc2NC(c2ccc3c(c2)OCCO3)N1c1ccc2c(c1)OCCO2 (stereo not drawn) | -2 | 0 | 2 | 12* | -3 | 4
CC(=O)Nc1ccc(OCc2ccc3c(c2)OCO3)cc1 | 4 | 0 | 1 | 12* | 6 | 5
O=C(OCc1cn(Cc2ccccc2F)nn1)N1CCCC1 | x | 0 | 0 | -1 | x | -1
COC(=O)[C@]12C[C@H](CC(=O)N3CCSCC3)C(=O)N(Cc3ccco3)C1=C[C@H](C(C)C)O[C@@H]2C1CC1 | x | -2 | 1 | -3 | x | -1
Cn1c(CN2CCN(C(=O)c3ccccc3)CC2)nc2cc([N+](=O)[O-])ccc21 | -2 | 0.9* | 1 | -3 | 0 | 0
CC1(Cc2ccccc2OC(F)(F)F)C(=O)Nc2ccc(OC(F)(F)F)cc21 (stereo not drawn) | x | -1 | -1 | 3 | 0 | -2
CC(=O)N1CCOc2cc(S(=O)(=O)NCc3ccc(F)cc3)c(C)cc21 | 5.6* | -1 | 0 | 0 | 0 | -2
O=C(NC1CCCCC1)c1cc(-c2ccccc2Cl)on1 | 0 | -1 | 1 | 8 | 6 | 0
O=S(=O)(c1cc2ccccc2s1)n1c(CN2CCOCC2)nc2ccccc21 | x | -1 | 0 | -2 | x | 2
NC(=O)C1C(=O)c2ccccc2C1(C[N+](=O)[O-])c1ccccc1 (stereo not drawn) | 0 | 0 | 1 | -2 | -1 | 5.8*
CC(C)(C)c1nc(CN2CCOCC2)cc(CN2CCOCC2)c1O | -1 | -1 | 1 | -1 | 0 | 0
CCc1ccc(C2c3[nH]c4ccccc4c3CCN2C(=O)c2cc[n+]([O-])cc2)cc1 (stereo not drawn) | -2 | -1 | -1 | -2 | -4 | 1
